Assay results published in PubChem BioAssay AID1159580 (chemical genetic matrix, 2015).
About 2,000 (36%) of roughly 5,500 compounds were called active. Inconclusive results (about 18%) are left out. Rule as the data show it: active = normalized growth mostly below about 0.91 (no sharp cut-off); inconclusive = no clear call, values can overlap the other calls; inactive = mostly above about 0.92. The list shows a part of the results.

Test: chemical genetic growth profiling, strain panel (AID 1159580);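 also: tested at 20 µM; growth read once vehicle control cultures reached saturation at 30 °C; 1 = growth at the plate median or of vehicle wells; lower values mean less growth of the strain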
Settings: growth OD

Measured: normalized growth

COC1=CC23CCCN2CCc2cc4c(cc2C3C1O)OCO4 (centres undefined)
inactive: S. cerevisiae deletion strains, locus YJL187C, strain SWE1, active compounds read low 1.02 | S. cerevisiae deletion strains, locus YJR043C, strain POL32, active compounds read low 0.999 | S. cerevisiae deletion strains, locus YJR066W, strain TOR1, active compounds read low 0.92 | S. cerevisiae deletion strains, locus YJR075W, strain HOC1, active compounds read low 1.01 | S. cerevisiae deletion strains, locus YKL009W, strain mrt4, active compounds read low 1.01 | S. cerevisiae deletion strains, locus YKL068W, active compounds read low 1 | S. cerevisiae deletion strains, locus YKL085W, strain MDH1 (second series), active compounds read low 1.01 | S. cerevisiae deletion strains, locus YKL085W, strain MDH1, active compounds read low 1.01 | S. cerevisiae deletion strains, locus YKL160W, strain elf1, active compounds read low 1.02 | S. cerevisiae deletion strains, locus YKL190W, strain CNB1, active compounds read low 1 | S. cerevisiae deletion strains, locus YKR001C, strain vps1, active compounds read low 1.01 | S. cerevisiae deletion strains, locus YKR026C, strain gcn3, active compounds read low 1.02 | S. cerevisiae deletion strains, locus YKR091W, strain srl3, active compounds read low 1.02 | S. cerevisiae deletion strains, locus YLL001W, strain dnm1, active compounds read low 1.02 | S. cerevisiae deletion strains, locus YLL026W, active compounds read low 1.02 | S. cerevisiae deletion strains, locus YLL041C, strain sdh2, active compounds read low 1.02 | S. cerevisiae deletion strains, locus YLR027C, strain aat2, active compounds read low 1.01 | S. cerevisiae deletion strains, locus YLR039C, strain RIC1, active compounds read low 1.04 | S. cerevisiae deletion strains, locus YLR058C, strain SHM2, active compounds read low 1 | S. cerevisiae deletion strains, locus YLR102C, strain apc9, active compounds read low 1 | S. cerevisiae deletion strains, locus YLR113W, strain HOG1, active compounds read low 0.959 | S. cerevisiae deletion strains, locus YLR221C, strain rsa3, active compounds read low 1.03 | S. cerevisiae deletion strains, locus YLR258W, strain gsy2, active compounds read low 1.02 | S. cerevisiae deletion strains, locus YLR262C, strain YPT6 (second series), active compounds read low 1.04 | S. cerevisiae deletion strains, locus YLR262C, strain YPT6, active compounds read low 1.04 | S. cerevisiae deletion strains, locus YLR268W, strain sec22, active compounds read low 1.02 | S. cerevisiae deletion strains, locus YLR320W, strain mms22, active compounds read low 1.05 | S. cerevisiae deletion strains, locus YLR330W, strain CHS5, active compounds read low 1 | S. cerevisiae deletion strains, locus YLR342W, strain FKS1 (second series), active compounds read low 0.997 | S. cerevisiae deletion strains, locus YLR342W, strain FKS1, active compounds read low 1.02 | S. cerevisiae deletion strains, locus YLR357W, strain rsc2, active compounds read low 1.06 | S. cerevisiae deletion strains, locus YLR370C, strain arc18, active compounds read low 1.03 | S. cerevisiae deletion strains, locus YLR371W, strain rom2, active compounds read low 1.01 | S. cerevisiae deletion strains, locus YLR384C, strain iki3, active compounds read low 1.02 | S. cerevisiae deletion strains, locus YLR418C, strain cdc73, active compounds read low 0.992 | S. cerevisiae deletion strains, locus YML016C, strain PPZ1, active compounds read low 1 | S. cerevisiae deletion strains, locus YML032C, strain rad52, active compounds read low 0.98 | S. cerevisiae deletion strains, locus YML120C, strain ndi1, active compounds read low 1.02 | S. cerevisiae deletion strains, locus YML124C, strain tub3, active compounds read low 1 | S. cerevisiae deletion strains, locus YMR058W, strain fet3, active compounds read low 1.03 | S. cerevisiae deletion strains, locus YMR078C, strain ctf18, active compounds read low 1.01 | S. cerevisiae deletion strains, locus YMR125W, strain sto1, active compounds read low 1.04 | S. cerevisiae deletion strains, locus YMR129W, active compounds read low 1.02 | S. cerevisiae deletion strains, locus YMR205C, strain PFK2, active compounds read low 1.05 | S. cerevisiae deletion strains, locus YMR223W, strain ubp8, active compounds read low 1.01 | S. cerevisiae deletion strains, locus YMR231W, strain pep5, active compounds read low 1.02 | S. cerevisiae deletion strains, locus YMR307W, strain GAS1, active compounds read low 0.984 | S. cerevisiae deletion strains, locus YNL067W, strain RPL9B, active compounds read low 0.99 | S. cerevisiae deletion strains, locus YNL071W, strain lat1, active compounds read low 1.02 | S. cerevisiae deletion strains, locus YNL183C, strain NPR1, active compounds read low 0.926 | S. cerevisiae deletion strains, locus YNL209W, strain ssb2, active compounds read low 1.02 | S. cerevisiae deletion strains, locus YNL233W, strain BNI4, active compounds read low 0.989 | S. cerevisiae deletion strains, locus YNL248C, strain rpa49, active compounds read low 1.04 | S. cerevisiae deletion strains, locus YNL250W, strain rad50, active compounds read low 1.01 | S. cerevisiae deletion strains, locus YNL271C, strain bni1, active compounds read low 1.01 | S. cerevisiae deletion strains, locus YNL298W, strain CLA4, active compounds read low 1.01 | S. cerevisiae deletion strains, locus YNL307C, strain MCK1, active compounds read low 1.01 | S. cerevisiae deletion strains, locus YNL322C, strain KRE1 (second series), active compounds read low 1.02 | S. cerevisiae deletion strains, locus YNR049C, strain mso1, active compounds read low 1.05 | S. cerevisiae deletion strains, locus YNR052C, strain pop2, active compounds read low 1 | S. cerevisiae deletion strains, locus YOL012C, strain htz1 0.879 | S. cerevisiae deletion strains, locus YOL147C, strain pex11, active compounds read low 1.01 | S. cerevisiae deletion strains, locus YOR001W, strain rrp6, active compounds read low 1.04 | S. cerevisiae deletion strains, locus YOR061W, strain CKA2, active compounds read low 1.01 | S. cerevisiae deletion strains, locus YOR069W, strain VPS5, active compounds read low 1.01 | S. cerevisiae deletion strains, locus YOR070C, strain gyp1, active compounds read low 1.02 | S. cerevisiae deletion strains, locus YOR080W, strain dia2, active compounds read low 1.03 | S. cerevisiae deletion strains, locus YOR083W, strain WHI5, active compounds read low 1.03 | S. cerevisiae deletion strains, locus YOR106W, strain vam3, active compounds read low 1.03 | S. cerevisiae deletion strains, locus YOR136W, strain idh2, active compounds read low 1.01 | S. cerevisiae deletion strains, locus YOR144C, strain elg1, active compounds read low 1.01 | S. cerevisiae deletion strains, locus YOR184W, strain ser1, active compounds read low 0.999 | S. cerevisiae deletion strains, locus YOR231W, strain MKK1, active compounds read low 0.972 | S. cerevisiae deletion strains, locus YOR265W, strain rbl2, active compounds read low 1.05 | S. cerevisiae deletion strains, locus YOR270C, strain vph1, active compounds read low 1.09 | S. cerevisiae deletion strains, locus YOR290C, strain snf2, active compounds read low 1 | S. cerevisiae deletion strains, locus YOR316C, strain cot1, active compounds read low 1.01 | S. cerevisiae deletion strains, locus YPL051W, strain arl3, active compounds read low 1.02 | S. cerevisiae deletion strains, locus YPL055C, strain LGE1, active compounds read low 0.999 | S. cerevisiae deletion strains, locus YPL078C, strain atp4, active compounds read low 1.03 | S. cerevisiae deletion strains, locus YPL106C, strain sse1, active compounds read low 1.03 | S. cerevisiae deletion strains, locus YPL240C, strain hsp82, active compounds read low 1.02 | S. cerevisiae deletion strains, locus YPL256C, strain CLN2, active compounds read low 0.949 | S. cerevisiae deletion strains, locus YPR119W, strain clb2, active compounds read low 1 | S. cerevisiae deletion strains, locus YPR141C, strain kar3, active compounds read low 1.01 | S. cerevisiae deletion strains, locus YPR163C, strain tif3, active compounds read low 1.01 | S. cerevisiae deletion strains, locus YPR167C, strain met16, active compounds read low 0.998 | S. cerevisiae deletion strains, strain wtn01, active compounds read low 1.02 | S. cerevisiae strains, strain wild type, active compounds read low 1
